Measured values taken from paper PMC12820563, “FoxP3 forms a head-to-head dimer in vivo and stabilizes its multimerization on adjacent microsatellites”.
In all, about 16,000 sequences were measured (“rpm ratio (pull-down/input)”: median about 0.94, highest 2% from about 1.7 on). Many of the other results were omitted from the sample, so the highest values are more common in it than they were.

Molecular target: T1, MBP-FoxP1dN (Mus musculus, UniProt P58462 326-579)
T1 sequence: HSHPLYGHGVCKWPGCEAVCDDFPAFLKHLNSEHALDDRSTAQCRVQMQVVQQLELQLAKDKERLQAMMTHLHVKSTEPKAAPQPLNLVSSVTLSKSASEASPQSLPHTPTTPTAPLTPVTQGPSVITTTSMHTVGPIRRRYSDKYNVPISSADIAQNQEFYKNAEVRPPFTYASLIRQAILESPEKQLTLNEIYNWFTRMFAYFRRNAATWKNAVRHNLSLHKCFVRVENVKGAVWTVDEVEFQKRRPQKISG
Experiment: PD-seq (MBP pull-down with sequencing); 20 mM Tris-HCl pH 7.5, 100 mM NaCl, 1.5 mM MgCl2, 0.4 uM protein, 0.1 uM dsDNA library, 30 min, room temperature, amylose pull-down; high values mean tight binding
Details: protein: recombinant; tags: His6-MBP; chain copies: 2; dsDNA, one strand shown
Method in brief: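 Mouse FoxP3 or FoxP1 fragment lacking the N-terminus, His6-MBP-tagged and expressed in E. coli, was incubated at 0.4 µM with 0.1 µM Klenow-filled degenerate double-stranded DNA library for 30 min at room temperature in Tris pH 7.5 buffer with NaCl and MgCl2. Complexes captured on amylose resin were washed three times and their DNA sequenced on Illumina. Binding is reads-per-million enrichment of pull-down over input, replicates pooled.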

Sequence	binding signal
GATGATTGTTCTCCCAGCTGATGAATTGTTATTGTCGAGTAAACAAATTTTCCTAATCTTTCTGTTCAAGCGCCATCTAC	3.45 RPM ratio (pull-down/input)
GATGATTGTTCTCCCAGCTGATGAATTCATCGGATCGAGTAAACAAATTTTCCTAATCTTTCTGTTCAAGCGCCATCTAC	0.838 RPM ratio (pull-down/input)
GATGATTGTTCTCCCAGCTGATGAATTATTATGTTCGAGTAAACAAATTTTCCTAATCTTTCTGTTCAAGCGCCATCTAC	1.69 RPM ratio (pull-down/input)
GATGATTGTTCTCCCAGCTGATGAATTTCTGTGCTCGAGTAAACAAATTTTCCTAATCTTTCTGTTCAAGCGCCATCTAC	0.877 RPM ratio (pull-down/input)
GATGATTGTTCTCCCAGCTGATGAATTTGCGTGCTCGAGTAAACAAATTTTCCTAATCTTTCTGTTCAAGCGCCATCTAC	1.05 RPM ratio (pull-down/input)
GATGATTGTTCTCCCAGCTGATGAATTCGGGTAGTCGAGTAAACAAATTTTCCTAATCTTTCTGTTCAAGCGCCATCTAC	0.855 RPM ratio (pull-down/input)
GATGATTGTTCTCCCAGCTGATGAATTATTTGTTTCGAGTAAACAAATTTTCCTAATCTTTCTGTTCAAGCGCCATCTAC	2.21 RPM ratio (pull-down/input)
GATGATTGTTCTCCCAGCTGATGAATTATAATCTTCGAGTAAACAAATTTTCCTAATCTTTCTGTTCAAGCGCCATCTAC	0.909 RPM ratio (pull-down/input)
GATGATTGTTCTCCCAGCTGATGAATTTGCATTATCGAGTAAACAAATTTTCCTAATCTTTCTGTTCAAGCGCCATCTAC	1.49 RPM ratio (pull-down/input)
GATGATTGTTCTCCCAGCTGATGAATTAATGTAGTCGAGTAAACAAATTTTCCTAATCTTTCTGTTCAAGCGCCATCTAC	1.24 RPM ratio (pull-down/input)
GATGATTGTTCTCCCAGCTGATGAATTTGCTGTATCGAGTAAACAAATTTTCCTAATCTTTCTGTTCAAGCGCCATCTAC	1.16 RPM ratio (pull-down/input)
GATGATTGTTCTCCCAGCTGATGAATTGCAACAATCGAGTAAACAAATTTTCCTAATCTTTCTGTTCAAGCGCCATCTAC	1.91 RPM ratio (pull-down/input)
GATGATTGTTCTCCCAGCTGATGAATTCGCCACTTCGAGTAAACAAATTTTCCTAATCTTTCTGTTCAAGCGCCATCTAC	0.857 RPM ratio (pull-down/input)
GATGATTGTTCTCCCAGCTGATGAATTAAAGGAATCGAGTAAACAAATTTTCCTAATCTTTCTGTTCAAGCGCCATCTAC	0.934 RPM ratio (pull-down/input)
GATGATTGTTCTCCCAGCTGATGAATTTTGCGCGTCGAGTAAACAAATTTTCCTAATCTTTCTGTTCAAGCGCCATCTAC	1.04 RPM ratio (pull-down/input)
GATGATTGTTCTCCCAGCTGATGAATTCTGGAGATCGAGTAAACAAATTTTCCTAATCTTTCTGTTCAAGCGCCATCTAC	0.812 RPM ratio (pull-down/input)
GATGATTGTTCTCCCAGCTGATGAATTATGATGGTCGAGTAAACAAATTTTCCTAATCTTTCTGTTCAAGCGCCATCTAC	1.1 RPM ratio (pull-down/input)
GATGATTGTTCTCCCAGCTGATGAATTCCTGATGTCGAGTAAACAAATTTTCCTAATCTTTCTGTTCAAGCGCCATCTAC	1.08 RPM ratio (pull-down/input)
GATGATTGTTCTCCCAGCTGATGAATTTCAGCTGTCGAGTAAACAAATTTTCCTAATCTTTCTGTTCAAGCGCCATCTAC	0.889 RPM ratio (pull-down/input)
GATGATTGTTCTCCCAGCTGATGAATTTGCGATCTCGAGTAAACAAATTTTCCTAATCTTTCTGTTCAAGCGCCATCTAC	0.924 RPM ratio (pull-down/input)
GATGATTGTTCTCCCAGCTGATGAATTCTGGCTGTCGAGTAAACAAATTTTCCTAATCTTTCTGTTCAAGCGCCATCTAC	0.808 RPM ratio (pull-down/input)
GATGATTGTTCTCCCAGCTGATGAATTCTTCACATCGAGTAAACAAATTTTCCTAATCTTTCTGTTCAAGCGCCATCTAC	1.08 RPM ratio (pull-down/input)
GATGATTGTTCTCCCAGCTGATGAATTACAATGTTCGAGTAAACAAATTTTCCTAATCTTTCTGTTCAAGCGCCATCTAC	1.4 RPM ratio (pull-down/input)

Sequence	binding signal
GATGATTGTTCTCCCAGCTGATGAATTTCAGTGTTCGAGTAAACAAATTTTCCTAATCTTTCTGTTCAAGCGCCATCTAC	0.983 RPM ratio (pull-down/input)
GATGATTGTTCTCCCAGCTGATGAATTTAGCTCCTCGAGTAAACAAATTTTCCTAATCTTTCTGTTCAAGCGCCATCTAC	0.946 RPM ratio (pull-down/input)
GATGATTGTTCTCCCAGCTGATGAATTCAGGGCTTCGAGTAAACAAATTTTCCTAATCTTTCTGTTCAAGCGCCATCTAC	0.881 RPM ratio (pull-down/input)
GATGATTGTTCTCCCAGCTGATGAATTTCAAACATCGAGTAAACAAATTTTCCTAATCTTTCTGTTCAAGCGCCATCTAC	1.18 RPM ratio (pull-down/input)
GATGATTGTTCTCCCAGCTGATGAATTCACGGGTTCGAGTAAACAAATTTTCCTAATCTTTCTGTTCAAGCGCCATCTAC	0.766 RPM ratio (pull-down/input)
GATGATTGTTCTCCCAGCTGATGAATTTATGACCTCGAGTAAACAAATTTTCCTAATCTTTCTGTTCAAGCGCCATCTAC	0.986 RPM ratio (pull-down/input)
GATGATTGTTCTCCCAGCTGATGAATTGAACGTCTCGAGTAAACAAATTTTCCTAATCTTTCTGTTCAAGCGCCATCTAC	0.787 RPM ratio (pull-down/input)
GATGATTGTTCTCCCAGCTGATGAATTGCATCTTTCGAGTAAACAAATTTTCCTAATCTTTCTGTTCAAGCGCCATCTAC	1.83 RPM ratio (pull-down/input)
GATGATTGTTCTCCCAGCTGATGAATTACTACAATCGAGTAAACAAATTTTCCTAATCTTTCTGTTCAAGCGCCATCTAC	1.55 RPM ratio (pull-down/input)
GATGATTGTTCTCCCAGCTGATGAATTATGTTTTTCGAGTAAACAAATTTTCCTAATCTTTCTGTTCAAGCGCCATCTAC	2.19 RPM ratio (pull-down/input)
GATGATTGTTCTCCCAGCTGATGAATTATTCCTGTCGAGTAAACAAATTTTCCTAATCTTTCTGTTCAAGCGCCATCTAC	0.964 RPM ratio (pull-down/input)
GATGATTGTTCTCCCAGCTGATGAATTTTGGATGTCGAGTAAACAAATTTTCCTAATCTTTCTGTTCAAGCGCCATCTAC	0.849 RPM ratio (pull-down/input)
GATGATTGTTCTCCCAGCTGATGAATTTTAGTTTTCGAGTAAACAAATTTTCCTAATCTTTCTGTTCAAGCGCCATCTAC	1.4 RPM ratio (pull-down/input)
GATGATTGTTCTCCCAGCTGATGAATTCACTCCCTCGAGTAAACAAATTTTCCTAATCTTTCTGTTCAAGCGCCATCTAC	0.792 RPM ratio (pull-down/input)
GATGATTGTTCTCCCAGCTGATGAATTGTTGCTGTCGAGTAAACAAATTTTCCTAATCTTTCTGTTCAAGCGCCATCTAC	2 RPM ratio (pull-down/input)
GATGATTGTTCTCCCAGCTGATGAATTTGGTGTTTCGAGTAAACAAATTTTCCTAATCTTTCTGTTCAAGCGCCATCTAC	1.12 RPM ratio (pull-down/input)
GATGATTGTTCTCCCAGCTGATGAATTAACGAGCTCGAGTAAACAAATTTTCCTAATCTTTCTGTTCAAGCGCCATCTAC	0.81 RPM ratio (pull-down/input)
GATGATTGTTCTCCCAGCTGATGAATTGCATCTATCGAGTAAACAAATTTTCCTAATCTTTCTGTTCAAGCGCCATCTAC	1.75 RPM ratio (pull-down/input)
GATGATTGTTCTCCCAGCTGATGAATTTGTATTATCGAGTAAACAAATTTTCCTAATCTTTCTGTTCAAGCGCCATCTAC	2.13 RPM ratio (pull-down/input)
GATGATTGTTCTCCCAGCTGATGAATTCTTATTGTCGAGTAAACAAATTTTCCTAATCTTTCTGTTCAAGCGCCATCTAC	2.49 RPM ratio (pull-down/input)
GATGATTGTTCTCCCAGCTGATGAATTTGATGTATCGAGTAAACAAATTTTCCTAATCTTTCTGTTCAAGCGCCATCTAC	1.25 RPM ratio (pull-down/input)
GATGATTGTTCTCCCAGCTGATGAATTTTGGCGATCGAGTAAACAAATTTTCCTAATCTTTCTGTTCAAGCGCCATCTAC	0.955 RPM ratio (pull-down/input)
GATGATTGTTCTCCCAGCTGATGAATTCTATTTGTCGAGTAAACAAATTTTCCTAATCTTTCTGTTCAAGCGCCATCTAC	2.3 RPM ratio (pull-down/input)
